Where a name gives a salt, the structure may show the parent alone. Some results are limits rather than exact numbers.

In the test the test system is thyroid hormone receptor (endogenous TRα and TRβ). Set-up: species or system GH3-TRE-Luc (rat pituitary); GH3-TRE-Luc luciferase reporter, antagonist mode against 1 nM T3, loss of signal, qHTS. The settings on record: read-out: Average AC50 (uM) GH3-TRE-Antag, antagonist mode, 1 nM T3, no GH3 cytotoxicity hit.
As for `CSc1nc(NC2CC2)nc(NC(C)(C)C)n1` [Cybutryne], the AC50 turned out to be 67.1 µM.

Consider `Cn1cc(C(=O)[C@@H]2CCc3nc[nH]c3C2)c2ccccc21` [Ramosetron hydrochloride], for which the AC50 was 40.9 µM.

Regarding `CCOC(=O)C1=NN(c2ccccc2)C(=O)C1` [Ethyl 5-oxo-1-phenyl-4,5-dihydro-1H-pyrazole-3-carboxylate], the concentration at half-maximal activity (AC50) came to 47.8 µM.

`CCO[Si](C)(CCCOCC1CO1)OCC` (stereo not drawn) [Diethoxy(methyl)[3-(oxiran-2-ylmethoxy)propyl]silane]: the AC50 came out at 62.6 µM.

Turning to `CCCCCCCCCCCCN` [1-Dodecanamine], the AC50 is 74.1 µM.

Turning to `Clc1ccc(C2(Cn3cncn3)CC(Br)CO2)c(Cl)c1` (stereo not drawn) [Bromuconazole], the AC50 stood at 72.5 µM.

As for `CCCCCCCCCCCCCCNCCO` [Myralact], the half-maximal activity concentration (AC50) was 22.8 µM.

On to `CCc1ccc(C(=O)C(C)CN2CCCCC2)cc1` (stereo not drawn) [Eperisone hydrochloride], for which the AC50 amounted to 38.3 µM.

Turning to `CCC1(C2=NCCN2)Cc2ccccc2O1` (stereo not drawn) [Efaroxan], the AC50 turned out to be 45.2 µM.

On to `CCCCC/C=C\C/C=C\C/C=C\CCCCC(=O)O` [Gamolenic acid], for which the AC50 is 22.9 µM.

`C[C@]12CC[C@H]3[C@@H](CC[C@@]45O[C@@H]4C(O)=C(C#N)C[C@]35C)[C@@H]1CC[C@@H]2O` [Trilostane]: the concentration at half-maximal activity (AC50) was above 50 µM.

On to `Cl/C(=C\n1cncn1)c1ccc(Cl)cc1Cl` [Loreclezole hydrochloride], for which the AC50 was determined as 18.3 µM.

In the case of `CCN(CC)CCOCCOC(=O)C1(c2ccccc2)CCCC1` [Carbetapentane], the AC50 amounted to 11 µM.

As for `O=C(c1ccc(O)cc1)c1ccc(Cl)cc1` [4-Hydroxy-4'-chlorobenzophenone], the concentration at half-maximal activity (AC50) came to 86.9 µM.

In the case of `Oc1ccc(Cc2ccccc2O)cc1` [2-(4-Hydroxybenzyl)phenol], the AC50 was found to be 63.8 µM.

With `Cc1ccc2nc(N)[nH]c(=O)c2c1Sc1ccncc1` [Nolatrexed dihydrochloride], the AC50 was 4.76 µM.

Take `CC(C)NCC(O)COc1ccc(CCOCC2CC2)cc1` (stereo not drawn) [Betaxolol]: the AC50 is 39.4 µM.

In the case of `CCN(CC)c1ccc(C(=O)c2ccccc2C(=O)O)c(O)c1` [2-[4-(Diethylamino)-2-hydroxybenzoyl]benzoic acid], the concentration at half-maximal activity (AC50) is 43.7 µM.

Regarding `Cc1cccc(Nc2ccccc2)c1` [3-Methyl-N-phenylaniline], the AC50 was determined as 45 µM.

For the molecule `Nc1c2ccccc2nc2ccccc12` [9-Aminoacridine, monohydrochloride, monohydrate], the half-maximal activity concentration (AC50) was found to be 3.62 µM.

Turning to `CC(C)(O)c1cnn2c(-c3ccc(F)c(-c4c(F)cccc4C#N)c3)cnc2n1` [PharmaGSID_47330], the AC50 was found to be 42.1 µM.

For the molecule `O=C(c1ccc(F)cc1)C1CCN(CCn2c(=S)[nH]c3ccccc3c2=O)CC1` [Altanserin hydrochloride], the half-maximal activity concentration (AC50) turned out to be 46.6 µM.

With `C[C@H]1O[C@@H](O[C@H]2[C@@H](O)C[C@H](O[C@H]3[C@@H](O)C[C@H](O[C@H]4CC[C@@]5(C)[C@H](CC[C@@H]6[C@@H]5CC[C@]5(C)[C@@H](C7=CC(=O)OC7)CC[C@]65O)C4)O[C@@H]3C)O[C@@H]2C)C[C@H](O)[C@@H]1O` [Digitoxin], the AC50 amounted to 40 µM.

Take `CSC1=N[C@@](C)(c2ccccc2)C(=O)N1Nc1ccccc1` [Fenamidone]: the concentration at half-maximal activity (AC50) was determined as 6.3 µM.

For `c1ccc(CN(Cc2ccccc2)Cc2ccccc2)cc1` [Tribenzylamine], the AC50 was found to be 90.8 µM.

As for `CCCCOC(=O)c1ccc(O)cc1` [Butylparaben], the AC50 is above 50 µM.

As for `CCCCCCCCCC=CCC1CC(=O)OC1=O` (stereo not drawn) [(2-Dodecenyl)succinic anhydride], the half-maximal activity concentration (AC50) turned out to be 74.5 µM.

Take `Brc1cc(-c2ccc(Br)c(Br)c2Br)cc(Br)c1Br` [Polybrominated biphenyls (PBB)]: the concentration at half-maximal activity (AC50) came to 51.8 µM.

For `CCCCCCCCCCCCCC(=O)O` [Tetradecanoic acid], the AC50 worked out at 52.3 µM.

In the case of `Clc1ccc(Cn2c(CN3CCCC3)nc3ccccc32)cc1` [Clemizole hydrochloride], the AC50 was 13.3 µM.

On to `C=C(C)C(=O)Nc1ccc(Cl)c(Cl)c1` [Chloranocryl], for which the concentration at half-maximal activity (AC50) stood at 55.5 µM.

For the molecule `Cc1ccccc1C(=O)Nc1ccc(C(=O)N2CCCC(O)c3cc(Cl)ccc32)c(C)c1` (stereo not drawn) [Tolvaptan], the AC50 came out at 21.9 µM.

With `CC(=O)[C@H]1CC[C@H]2[C@@H]3CC=C4C[C@@H](O)CC[C@]4(C)[C@H]3CC[C@]12C` [Pregnenolone], the AC50 was determined as 11.6 µM.

For `CCCCNc1ccc(C(=O)OCCN(C)C)cc1` [Tetracaine hydrochloride], the AC50 was 11.2 µM.

Regarding `CC(=O)[C@H]1CC[C@H]2[C@@H]3C=CC4=CC(=O)CC[C@@]4(C)[C@@H]3CC[C@]12C` [Dydrogesterone], the AC50 is 9.99 µM.

For `Cc1ccc(/C=N/n2c(-c3ccccc3)csc2=S)cc1` [Fezatione], the AC50 stood at 20.5 µM.

For `CO[C@@H]1[C@H](OC(=O)NC(=O)CCl)CC[C@]2(CO2)[C@H]1[C@@]1(C)O[C@@H]1CC=C(C)C` [o-(Chloroacetylcarbamoyl)fumagillol], the concentration at half-maximal activity (AC50) worked out at 4.57 µM.

For the molecule `CCCN1C[C@H](CSC)C[C@@H]2c3cccc4[nH]cc(c34)C[C@H]21` [Pergolide methanesulfonate], the half-maximal activity concentration (AC50) was found to be 10.1 µM.

With `[O-][N+](=Nc1ccccc1)c1ccccc1` [Azoxybenzene], the AC50 is above 50 µM.

The values are drawn from publication PMC6792352, “Limited Chemical Structural Diversity Found to Modulate Thyroid Hormone Receptor in the Tox21 Chemical Library” (Environmental Health Perspectives, 2019).
